Values joined by “and” are separate entries in the source; they are usually repeats but may differ in a detail not shown here. Identical values can stand only once. Counter-ions that a name gives are not always drawn.
test system: FLX1 + dox-induced PRKAR1A G325D; assay: difference in log2 fold change of viability vs plate median (dox-induced PRKAR1A G325D minus uninduced); higher = compound less effective when PKA is inhibited; details: concentration: not stated (2 or 5 uM); 5 days
Experimental: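 For each plate a log2 fold change vs the plate median was derived, and the values without dox were subtracted from those with dox, averaged over three biological replicates.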

Q: With `Clc1ccc(Nc2nnc(Cc3ccncc3)c3ccccc23)cc1` [Vatalanib (PTK787) 2HCl] as the compound, how does the “difference in log2 fold change of viability” value (“difference in log2 fold change” for short) read?
A: The value was 0.168.

Q: How did the “difference in log2 fold change” value turn out when `CN1CCN(c2ccc3nc(-c4c(N)c5c(F)cccc5[nH]c4=O)[nH]c3c2)CC1` [Dovitinib (TKI-258) Dilactic Acid] was run?
A: The value was -0.364.

Q: For `C[C@H](NC(=O)/C(C#N)=C/c1cccc(Br)n1)c1ccccc1`, which “difference in log2 fold change” value is on record?
A: The value was -0.381.

Q: `O=C1Nc2ccccc2/C1=C1/Nc2ccccc2C1=O` [Indirubin] was tested. Which “difference in log2 fold change” value did it give?
A: The value was 0.211.

Q: `CC(C)(C)c1ccc(S(=O)(=O)/C=C/C#N)cc1` was tested. Which “difference in log2 fold change” value did it give?
A: Its value is 0.145.

Q: How did the “difference in log2 fold change” value turn out when `C=CC(=O)Nc1cccc(Sc2nc(Nc3ccc(N4CCN(C)CC4)cc3)ncc2Cl)c1` was run?
A: Its value is 0.0442.

Q: `N#C/C(=C(/N)Sc1ccc(N)cc1)c1ccccc1C(F)(F)F` was tested. Which “difference in log2 fold change” value did it give?
A: Its value is 0.1.

Q: `CCc1cccc(CC)c1NC(=O)N1Cc2[nH]nc(NC(=O)c3ccc(N4CCN(C)CC4)cc3)c2C1` was tested. Which “difference in log2 fold change” value did it give?
A: The value was 0.41.

Q: How did the “difference in log2 fold change” value turn out when `CN(c1ncccc1CNc1nc(Nc2ccc3c(c2)CC(=O)N3)ncc1C(F)(F)F)S(C)(=O)=O` was run?
A: The value was 0.235 and 0.428.

Q: With `COc1ccc(F)c(F)c1C(=O)c1cnc(NC2CCN(S(C)(=O)=O)CC2)nc1N` as the compound, how does the “difference in log2 fold change” value read?
A: Its value is 0.247.

Q: How did the “difference in log2 fold change” value turn out when `COc1cc2ncnc(Nc3ccc(Cl)cc3F)c2cc1OC` was run?
A: Its value is -0.233.

Q: With `O=C(c1ccc(Nc2nccc(-c3cc4ccccc4s3)n2)cc1)N1CCC(N2CCCC2)CC1` [IKK-16 (IKK Inhibitor VII)] as the compound, how does the “difference in log2 fold change” value read?
A: The value was 0.096.

Q: With `COc1cc2ncnc(Nc3cccc(Cl)c3)c2cc1OC` [AG-1478 (Tyrphostin AG-1478)] as the compound, how does the “difference in log2 fold change” value read?
A: Its value is 0.0422.

Q: For `Cc1cnc(-c2cnc(NCCNc3ccc(C#N)cn3)nc2-c2ccc(Cl)cc2Cl)[nH]1`, which “difference in log2 fold change” value is on record?
A: Its value is -0.0854 and -0.119.

Q: With `CN1CC[C@H](c2c(O)cc(O)c3c(=O)cc(-c4ccccc4Cl)oc23)[C@H](O)C1` [Flavopiridol (Alvocidib)] as the compound, how does the “difference in log2 fold change” value read?
A: Its value is 0.251.

Q: How did the “difference in log2 fold change” value turn out when `Cc1ccc(C(=O)Nc2cccc(C(F)(F)F)c2)cc1Nc1nc(-c2cccnc2)nc2c1cnn2C` was run?
A: Its value is 0.868.

Q: With `CC(C)NC[C@@H](C(=O)N1CCN(c2ncnc3c2[C@H](C)C[C@H]3O)CC1)c1ccc(Cl)cc1` [Ipatasertib (GDC-0068)] as the compound, how does the “difference in log2 fold change” value read?
A: Its value is 0.54.

Q: With `CNC(=O)c1ccccc1Nc1nc(Nc2ccc(N3CCOCC3)cc2OC)ncc1Cl` as the compound, how does the “difference in log2 fold change” value read?
A: Its value is -1.51.

Q: Which “difference in log2 fold change” value does the source give for `CC[C@@H]1C(=O)N(C)c2cnc(Nc3ccc(C(=O)N[C@H]4CC[C@H](N5CCN(CC6CC6)CC5)CC4)cc3OC)nc2N1C(C)C` [Volasertib (BI 6727)] here?
A: Its value is -0.0557.

Q: With `CCc1cncnc1N1CCN(Cc2nc3ccc(C(F)(F)F)cc3[nH]2)CC1` as the compound, how does the “difference in log2 fold change” value read?
A: Its value is -1.55.

Q: With `COCC(=O)NC/C=C/c1ccc2ncnc(Nc3ccc(Oc4ccc(C)nc4)c(C)c3)c2c1` as the compound, how does the “difference in log2 fold change” value read?
A: Its value is 0.0049.

Q: For `COc1cc2nccc(Oc3ccc(NC(=O)C4(C(=O)Nc5ccc(F)cc5)CC4)cc3)c2cc1OC`, which “difference in log2 fold change” value is on record?
A: The value was 0.457.

Q: How did the “difference in log2 fold change” value turn out when `CNC(=O)c1cc(Oc2ccc(NC(=O)Nc3ccc(Cl)c(C(F)(F)F)c3)cc2)ccn1` [Sorafenib] was run?
A: Its value is 0.0478.

Q: How did the “difference in log2 fold change” value turn out when `Oc1ccc(Nc2nc(-c3ccc(Cl)cc3)cs2)cc1` was run?
A: Its value is -0.56.

Q: How did the “difference in log2 fold change” value turn out when `CN(C)Cc1cccc(N/C(=C2\C(=O)Nc3cc(C(N)=O)ccc32)c2ccccc2)c1` was run?
A: Its value is -0.409.

Q: With `Cc1cc(Nc2ncc(Cl)c(Nc3ccccc3S(=O)(=O)C(C)C)n2)c(OC(C)C)cc1C1CCNCC1` [Ceritinib (LDK378)] as the compound, how does the “difference in log2 fold change” value read?
A: The value was 0.032.

Q: Which “difference in log2 fold change” value does the source give for `O=S(=O)(NCCNC/C=C/c1ccc(Br)cc1)c1cccc2cnccc12` here?
A: The value was -0.243.

Q: For `Oc1cccc(-c2nc(N3CCOCC3)c3oc4ncccc4c3n2)c1`, which “difference in log2 fold change” value is on record?
A: Its value is 0.496.

Q: How did the “difference in log2 fold change” value turn out when `C[C@]1(O)C[C@@H](c2nc(-c3ccc4ccc(-c5ccccc5)nc4c3)c3c(N)nccn32)C1` [Linsitinib (OSI-906)] was run?
A: The value was 0.468.

Q: With `CC(=O)Nc1cccc(-n2c(=O)n(C3CC3)c(=O)c3c(Nc4ccc(I)cc4F)n(C)c(=O)c(C)c32)c1` as the compound, how does the “difference in log2 fold change” value read?
A: Its value is -0.368.

Q: `C[C@@H](Oc1cc(-n2cnc3ccc(CN4CCN(C)CC4)cc32)sc1C(N)=O)c1ccccc1C(F)(F)F` was tested. Which “difference in log2 fold change” value did it give?
A: Its value is -0.2.

Q: For `O=C1Nc2ccc(I)cc2/C1=C/c1cc(Br)c(O)c(Br)c1`, which “difference in log2 fold change” value is on record?
A: Its value is 1.35.

Q: With `N=C(N)NC(=N)NCCc1ccccc1` [Phenformin HCl] as the compound, how does the “difference in log2 fold change” value read?
A: The value was -0.0569.

Q: Which “difference in log2 fold change” value does the source give for `C=CC(=O)Nc1cccc(Nc2nc(Nc3ccc(NC4CN(CCF)C4)cc3OC)ncc2C(F)(F)F)c1` here?
A: The value was -0.839.

Q: How did the “difference in log2 fold change” value turn out when `CNC(=O)c1cccc(-c2ccc3c(N4CCOC[C@@H]4C)nc(N4CCOC[C@@H]4C)nc3n2)c1` [Vistusertib (AZD2014)] was run?
A: The value was 0.675.

Q: Which “difference in log2 fold change” value does the source give for `O=C(NOCC1CC1)c1ccc(F)c(F)c1Nc1ccc(I)cc1Cl` here?
A: Its value is 0.453.

Q: Which “difference in log2 fold change” value does the source give for `Cc1c(NC(=O)OC[C@@H]2COCCN2)cn2ncnc(Nc3ccc4c(cnn4Cc4cccc(F)c4)c3)c12` here?
A: Its value is -0.034.

Q: With `Cc1cc(CS(=O)(=O)c2ccccc2)cc(OCc2ccc(CN3CCC[C@@H]3CO)cc2)c1` as the compound, how does the “difference in log2 fold change” value read?
A: Its value is 0.461.

Q: `CC[C@H](CO)Nc1nc(NCc2ccccc2)c2ncn(C(C)C)c2n1` [Roscovitine (Seliciclib,CYC202)] was tested. Which “difference in log2 fold change” value did it give?
A: Its value is 0.0426.

Q: `O=c1cc(-c2cccc3c2Sc2ccccc2S3)oc(N2CCOCC2)c1` was tested. Which “difference in log2 fold change” value did it give?
A: The value was 0.329.
